# Data reported in ChEMBL document CHEMBL2218924, “A broad activity screen in support of a chemogenomic map for kinase signalling research and drug discovery” (Biochem J, 2013).
# Assays:
# [1] = biological target: ALK tyrosine kinase receptor (Homo sapiens) (UniProt Q9UM73); conditions: at 10 µM
# [2] = biological target: T1, Activin receptor type-1B (Homo sapiens) (UniProt P36896); conditions: at 1 µM
# T1 sequence (whole entry): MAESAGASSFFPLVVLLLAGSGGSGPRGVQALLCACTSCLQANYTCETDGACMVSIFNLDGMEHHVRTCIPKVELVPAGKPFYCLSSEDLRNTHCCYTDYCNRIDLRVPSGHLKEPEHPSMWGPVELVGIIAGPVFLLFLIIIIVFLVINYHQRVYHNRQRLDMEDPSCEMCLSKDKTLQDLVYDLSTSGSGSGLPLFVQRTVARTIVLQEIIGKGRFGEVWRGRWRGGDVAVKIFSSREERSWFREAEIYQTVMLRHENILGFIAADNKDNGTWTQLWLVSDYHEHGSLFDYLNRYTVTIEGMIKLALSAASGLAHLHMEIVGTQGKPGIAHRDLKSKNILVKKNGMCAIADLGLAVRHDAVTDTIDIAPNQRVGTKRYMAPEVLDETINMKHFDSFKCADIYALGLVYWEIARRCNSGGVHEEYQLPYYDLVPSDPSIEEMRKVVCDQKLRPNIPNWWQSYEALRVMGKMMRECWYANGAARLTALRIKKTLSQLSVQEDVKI
# [3] = biological target: T1, Activin receptor type-1B (Homo sapiens); conditions: at 10 µM
# [4] = biological target: T2, AMP-activated protein kinase (AMPK) alpha-1/beta-1/gamma-1 (Homo sapiens) (UniProt P54619+Q9Y478+Q13131); conditions: at 1 µM
# T2 sequence (P54619 whole entry): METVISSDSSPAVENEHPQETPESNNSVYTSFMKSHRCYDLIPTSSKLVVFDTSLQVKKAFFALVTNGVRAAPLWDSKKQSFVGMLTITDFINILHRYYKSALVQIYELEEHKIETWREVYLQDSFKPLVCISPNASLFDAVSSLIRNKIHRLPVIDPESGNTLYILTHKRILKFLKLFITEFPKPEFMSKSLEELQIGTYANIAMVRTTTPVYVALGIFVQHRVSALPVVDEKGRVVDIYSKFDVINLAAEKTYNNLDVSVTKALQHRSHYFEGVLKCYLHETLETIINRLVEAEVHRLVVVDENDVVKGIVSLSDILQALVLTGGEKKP
# T2 sequence (Q13131 whole entry partner): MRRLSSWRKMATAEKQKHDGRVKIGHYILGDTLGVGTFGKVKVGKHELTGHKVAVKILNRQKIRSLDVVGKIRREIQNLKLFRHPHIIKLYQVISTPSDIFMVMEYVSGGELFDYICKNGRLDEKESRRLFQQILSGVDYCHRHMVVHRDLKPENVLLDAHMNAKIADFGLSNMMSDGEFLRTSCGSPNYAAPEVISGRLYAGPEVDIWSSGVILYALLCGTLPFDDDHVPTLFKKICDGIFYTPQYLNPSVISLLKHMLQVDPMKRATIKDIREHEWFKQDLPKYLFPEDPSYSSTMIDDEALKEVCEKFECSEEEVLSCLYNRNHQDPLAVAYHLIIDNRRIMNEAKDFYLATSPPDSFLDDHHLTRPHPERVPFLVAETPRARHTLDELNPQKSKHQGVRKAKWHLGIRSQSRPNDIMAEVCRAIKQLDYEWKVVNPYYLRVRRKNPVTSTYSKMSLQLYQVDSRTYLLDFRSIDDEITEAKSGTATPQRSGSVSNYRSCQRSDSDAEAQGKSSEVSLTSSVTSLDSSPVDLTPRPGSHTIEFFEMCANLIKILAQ
# T2 sequence (Q9Y478 2-270 partner limits assumed): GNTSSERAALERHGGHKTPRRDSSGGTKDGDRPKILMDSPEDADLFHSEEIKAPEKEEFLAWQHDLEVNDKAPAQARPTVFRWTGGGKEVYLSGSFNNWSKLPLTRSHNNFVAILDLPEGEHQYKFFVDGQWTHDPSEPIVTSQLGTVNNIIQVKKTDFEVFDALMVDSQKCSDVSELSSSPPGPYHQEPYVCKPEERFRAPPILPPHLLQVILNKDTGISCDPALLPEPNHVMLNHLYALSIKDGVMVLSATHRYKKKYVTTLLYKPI
# [5] = biological target: T2, AMP-activated protein kinase (AMPK) alpha-1/beta-1/gamma-1 (Homo sapiens); conditions: at 10 µM
# [6] = biological target: T3, NUAK family SNF1-like kinase 1 (Homo sapiens) (UniProt O60285); conditions: at 1 µM
# T3 sequence (whole entry): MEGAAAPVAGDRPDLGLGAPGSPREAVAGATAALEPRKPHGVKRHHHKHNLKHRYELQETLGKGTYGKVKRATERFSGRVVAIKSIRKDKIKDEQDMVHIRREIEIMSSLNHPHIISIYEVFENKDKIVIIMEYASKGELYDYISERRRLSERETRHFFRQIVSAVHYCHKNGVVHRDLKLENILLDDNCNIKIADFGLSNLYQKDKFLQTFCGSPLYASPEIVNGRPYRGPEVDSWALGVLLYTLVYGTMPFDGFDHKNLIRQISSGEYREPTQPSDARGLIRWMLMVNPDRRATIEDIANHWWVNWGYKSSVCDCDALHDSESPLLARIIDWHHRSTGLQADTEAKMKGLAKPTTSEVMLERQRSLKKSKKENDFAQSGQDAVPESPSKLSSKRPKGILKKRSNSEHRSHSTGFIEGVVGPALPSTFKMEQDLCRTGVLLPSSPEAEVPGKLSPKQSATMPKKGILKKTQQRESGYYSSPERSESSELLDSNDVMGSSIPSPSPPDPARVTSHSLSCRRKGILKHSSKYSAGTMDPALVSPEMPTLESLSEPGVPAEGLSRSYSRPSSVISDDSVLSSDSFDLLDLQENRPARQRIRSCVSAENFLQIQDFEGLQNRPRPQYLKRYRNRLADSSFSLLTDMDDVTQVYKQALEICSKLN
# [7] = biological target: T3, NUAK family SNF1-like kinase 1 (Homo sapiens); conditions: at 10 µM
# [8] = biological target: T4, AMP-activated protein kinase, AMPK (Homo sapiens) (UniProt P54646+O43741+P54619+Q9UGJ0+Q9Y478+Q13131+Q9UGI9); conditions: at 1 µM
# [9] = biological target: T4, AMP-activated protein kinase, AMPK (Homo sapiens); conditions: at 10 µM
# [10] = biological target: T5, Mitogen-activated protein kinase kinase kinase 5 (Homo sapiens) (UniProt Q99683); conditions: at 1 µM
# T5 sequence (whole entry): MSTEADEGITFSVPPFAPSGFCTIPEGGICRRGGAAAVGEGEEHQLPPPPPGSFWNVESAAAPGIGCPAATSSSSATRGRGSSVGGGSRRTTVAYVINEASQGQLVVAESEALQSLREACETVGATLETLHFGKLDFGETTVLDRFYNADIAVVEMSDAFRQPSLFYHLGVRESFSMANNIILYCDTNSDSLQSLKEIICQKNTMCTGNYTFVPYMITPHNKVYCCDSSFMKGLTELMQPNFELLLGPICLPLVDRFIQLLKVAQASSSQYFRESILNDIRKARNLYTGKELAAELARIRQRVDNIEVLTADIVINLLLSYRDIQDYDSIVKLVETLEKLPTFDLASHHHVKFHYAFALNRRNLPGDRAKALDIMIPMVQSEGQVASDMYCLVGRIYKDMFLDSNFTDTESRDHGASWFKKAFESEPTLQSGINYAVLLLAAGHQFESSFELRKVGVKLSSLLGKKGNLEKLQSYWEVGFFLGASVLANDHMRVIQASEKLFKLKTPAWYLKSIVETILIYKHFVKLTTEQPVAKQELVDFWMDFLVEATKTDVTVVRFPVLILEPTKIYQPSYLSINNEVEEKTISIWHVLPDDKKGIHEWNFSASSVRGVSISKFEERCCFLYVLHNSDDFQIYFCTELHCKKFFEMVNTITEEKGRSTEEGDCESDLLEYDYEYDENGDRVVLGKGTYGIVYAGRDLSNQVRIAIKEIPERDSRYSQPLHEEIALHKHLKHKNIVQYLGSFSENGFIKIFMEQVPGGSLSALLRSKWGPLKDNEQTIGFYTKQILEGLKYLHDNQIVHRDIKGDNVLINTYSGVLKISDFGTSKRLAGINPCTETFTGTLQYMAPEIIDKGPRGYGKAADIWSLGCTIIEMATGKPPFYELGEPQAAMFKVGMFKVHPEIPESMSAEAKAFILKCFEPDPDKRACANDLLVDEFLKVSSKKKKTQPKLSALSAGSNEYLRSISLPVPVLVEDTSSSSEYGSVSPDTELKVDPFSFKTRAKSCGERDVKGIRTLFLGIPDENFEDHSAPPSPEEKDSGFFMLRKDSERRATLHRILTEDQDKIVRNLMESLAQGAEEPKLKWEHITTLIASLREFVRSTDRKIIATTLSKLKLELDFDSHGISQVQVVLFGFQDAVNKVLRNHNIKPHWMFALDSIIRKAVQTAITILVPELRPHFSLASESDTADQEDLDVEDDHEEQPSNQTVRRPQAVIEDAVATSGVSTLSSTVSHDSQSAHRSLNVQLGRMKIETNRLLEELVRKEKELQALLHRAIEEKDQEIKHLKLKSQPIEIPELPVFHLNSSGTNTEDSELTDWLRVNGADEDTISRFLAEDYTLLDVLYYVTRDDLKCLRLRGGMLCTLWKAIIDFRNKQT
# Sequence of ALK tyrosine kinase receptor (Homo sapiens) (Q9UM73 19-1620 limits assumed): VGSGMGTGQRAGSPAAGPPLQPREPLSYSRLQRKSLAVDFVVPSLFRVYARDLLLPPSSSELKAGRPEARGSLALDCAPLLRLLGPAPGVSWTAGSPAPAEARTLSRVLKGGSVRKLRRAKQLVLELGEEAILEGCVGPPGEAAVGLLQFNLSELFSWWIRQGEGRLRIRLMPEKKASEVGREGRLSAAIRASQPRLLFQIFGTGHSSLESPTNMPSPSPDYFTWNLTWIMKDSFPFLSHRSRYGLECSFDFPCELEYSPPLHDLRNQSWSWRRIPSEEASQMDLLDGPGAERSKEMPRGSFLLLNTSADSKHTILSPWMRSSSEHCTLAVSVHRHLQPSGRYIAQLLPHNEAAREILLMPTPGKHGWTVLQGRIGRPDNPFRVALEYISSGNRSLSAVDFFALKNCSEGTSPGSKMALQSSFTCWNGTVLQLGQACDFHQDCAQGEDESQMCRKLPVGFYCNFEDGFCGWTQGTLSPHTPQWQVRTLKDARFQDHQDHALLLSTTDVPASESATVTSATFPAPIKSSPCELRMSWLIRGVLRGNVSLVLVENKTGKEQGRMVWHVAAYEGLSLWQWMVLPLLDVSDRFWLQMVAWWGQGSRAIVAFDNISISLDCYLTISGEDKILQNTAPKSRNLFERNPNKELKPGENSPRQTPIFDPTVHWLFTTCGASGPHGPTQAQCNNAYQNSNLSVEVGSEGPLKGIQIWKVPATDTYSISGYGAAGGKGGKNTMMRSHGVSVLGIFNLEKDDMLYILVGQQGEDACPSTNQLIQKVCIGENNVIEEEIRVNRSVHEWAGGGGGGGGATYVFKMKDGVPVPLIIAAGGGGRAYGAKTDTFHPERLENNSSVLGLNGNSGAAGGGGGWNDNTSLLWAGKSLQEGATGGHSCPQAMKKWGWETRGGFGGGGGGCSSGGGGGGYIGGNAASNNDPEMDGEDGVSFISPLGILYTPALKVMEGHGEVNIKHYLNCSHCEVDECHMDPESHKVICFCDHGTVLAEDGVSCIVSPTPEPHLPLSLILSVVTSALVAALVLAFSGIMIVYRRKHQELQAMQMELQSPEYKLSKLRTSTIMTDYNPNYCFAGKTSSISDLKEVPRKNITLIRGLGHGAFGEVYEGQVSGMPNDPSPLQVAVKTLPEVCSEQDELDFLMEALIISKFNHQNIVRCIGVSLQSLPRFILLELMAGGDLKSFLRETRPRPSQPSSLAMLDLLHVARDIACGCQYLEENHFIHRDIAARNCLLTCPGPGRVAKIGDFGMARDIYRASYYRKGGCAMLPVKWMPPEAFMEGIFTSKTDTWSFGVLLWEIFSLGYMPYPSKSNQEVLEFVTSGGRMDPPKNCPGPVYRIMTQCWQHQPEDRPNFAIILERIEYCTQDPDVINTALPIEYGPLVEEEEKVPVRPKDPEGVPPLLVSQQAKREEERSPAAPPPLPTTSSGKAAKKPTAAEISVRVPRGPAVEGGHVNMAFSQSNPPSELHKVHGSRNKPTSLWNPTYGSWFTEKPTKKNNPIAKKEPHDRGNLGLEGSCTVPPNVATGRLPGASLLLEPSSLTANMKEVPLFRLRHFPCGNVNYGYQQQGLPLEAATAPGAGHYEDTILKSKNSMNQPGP
Compound,residual activity [1] [%],residual activity [2] [%],residual activity [3] [%],residual activity [4] [%],residual activity [5] [%],residual activity [6] [%],residual activity [7] [%],residual activity [8] [%],residual activity [9] [%],residual activity [10] [%]
O=C1Nc2ccc(Br)cc2/C1=C\c1cc2c([nH]1)CCCC2,112,112,101,76,60,70,74,–,–,–
CCC(=O)Nc1ccc2ncnc(Nc3cccc(Br)c3)c2c1,88,125,105,103,94,99,92,105,87,108
CO[C@@H]1[C@H](N(C)C(=O)c2ccccc2)C[C@H]2O[C@]1(C)n1c3ccccc3c3c4c(c5c6ccccc6n2c5c31)C(=O)NC4,33,128,102,10,6,7,7,1,4,96
Nc1cccc(-c2cc3c(Oc4cccc(O)c4)ncnc3[nH]2)c1,8,72,36,53,13,31,7,54,15,96
Cc1nc2cc3nc(-c4cccs4)cnc3cc2n1C,112,123,88,116,83,116,78,118,85,109
CCN(CC)C(=O)c1ccc(Nc2nc(OCC3CCCCC3)c3nc[nH]c3n2)cc1,6,–,–,35,6,2,4,22,5,80
Nc1n[nH]c2nnc(-c3c(-c4ccccc4)nn4ccccc34)cc12,93,111,86,90,82,105,79,92,98,96
Cc1ccc(NC2=CC(=O)c3sc(C)nc3C2=O)cc1,93,105,113,88,84,108,89,94,107,110
COc1ccc(OC)c2c(=S)c3ccccc3[nH]c12,76,90,117,90,81,103,84,–,87,96
Cc1nc(-c2ccccc2)c(-c2ccncc2)o1,99,119,88,105,108,99,88,114,114,100
CO[C@H]1C[C@@H]2CC[C@@H](C)[C@@](O)(O2)C(=O)C(=O)N2CCCC[C@H]2C(=O)O[C@H]([C@H](C)C[C@@H]2CC[C@@H](O)[C@H](OC)C2)CC(=O)[C@H](C)/C=C(\C)[C@@H](O)[C@@H](OC)C(=O)[C@H](C)C[C@H](C)/C=C/C=C/C=C/1C,32,115,110,79,–,99,96,93,107,85
CN(C)CCCn1cc(C2=C(c3c[nH]c4ccccc34)C(=O)NC2=O)c2ccccc21,–,119,76,44,10,35,11,26,4,–
C[C@@H](N)[C@H]1CC[C@H](C(=O)Nc2ccncc2)CC1,126,82,63,98,93,101,91,104,83,101
O=C1Nc2ccccc2/C1=C1/Nc2ccccc2/C1=N\OCCC(O)CO (configuration not stated),2,–,–,4,4,2,5,3,4,68
Oc1ccc(-c2nc(-c3ccc(F)cc3)c(-c3ccncc3)[nH]2)cc1,82,57,8,102,86,122,93,109,86,92
N#Cc1cnc2cnc(NCc3cccnc3)cc2c1Nc1ccc(F)c(Cl)c1,75,–,92,-2,-1,–,-1,-5,-1,85
COc1ccc(S(=O)(=O)N(CCO)c2ccccc2CN(C)C/C=C/c2ccc(Cl)cc2)cc1,59,96,102,104,76,100,75,99,74,94
O=c1c2ccccc2[nH]c(=S)n1CCN1CCC(=C(c2ccc(F)cc2)c2ccc(F)cc2)CC1,73,149,111,101,84,90,120,97,74,106
